Results on 54 compounds are retold here after PMC4336329 (PLoS ONE, 2015).

Each structure is given as a SMILES string. About 14,000 (4.5%) of roughly 310,000 compounds showed an effect of 50% or more. The effect is printed as a negative number. The sample as a whole holds a higher share of strong results than the screen did.
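Note: peak tail current of the secondary pulse compared with the same well before compound.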

For this assay, the target named is human ether-à-go-go-related gene (hERG) potassium channel (human, UniProt Q12809). Description: primary screen, population patch clamp on CHO cells stably expressing hERG; higher = less effect of the substance.
Chain of human ether-à-go-go-related gene (hERG) potassium channel (Q12809 whole entry, looked up): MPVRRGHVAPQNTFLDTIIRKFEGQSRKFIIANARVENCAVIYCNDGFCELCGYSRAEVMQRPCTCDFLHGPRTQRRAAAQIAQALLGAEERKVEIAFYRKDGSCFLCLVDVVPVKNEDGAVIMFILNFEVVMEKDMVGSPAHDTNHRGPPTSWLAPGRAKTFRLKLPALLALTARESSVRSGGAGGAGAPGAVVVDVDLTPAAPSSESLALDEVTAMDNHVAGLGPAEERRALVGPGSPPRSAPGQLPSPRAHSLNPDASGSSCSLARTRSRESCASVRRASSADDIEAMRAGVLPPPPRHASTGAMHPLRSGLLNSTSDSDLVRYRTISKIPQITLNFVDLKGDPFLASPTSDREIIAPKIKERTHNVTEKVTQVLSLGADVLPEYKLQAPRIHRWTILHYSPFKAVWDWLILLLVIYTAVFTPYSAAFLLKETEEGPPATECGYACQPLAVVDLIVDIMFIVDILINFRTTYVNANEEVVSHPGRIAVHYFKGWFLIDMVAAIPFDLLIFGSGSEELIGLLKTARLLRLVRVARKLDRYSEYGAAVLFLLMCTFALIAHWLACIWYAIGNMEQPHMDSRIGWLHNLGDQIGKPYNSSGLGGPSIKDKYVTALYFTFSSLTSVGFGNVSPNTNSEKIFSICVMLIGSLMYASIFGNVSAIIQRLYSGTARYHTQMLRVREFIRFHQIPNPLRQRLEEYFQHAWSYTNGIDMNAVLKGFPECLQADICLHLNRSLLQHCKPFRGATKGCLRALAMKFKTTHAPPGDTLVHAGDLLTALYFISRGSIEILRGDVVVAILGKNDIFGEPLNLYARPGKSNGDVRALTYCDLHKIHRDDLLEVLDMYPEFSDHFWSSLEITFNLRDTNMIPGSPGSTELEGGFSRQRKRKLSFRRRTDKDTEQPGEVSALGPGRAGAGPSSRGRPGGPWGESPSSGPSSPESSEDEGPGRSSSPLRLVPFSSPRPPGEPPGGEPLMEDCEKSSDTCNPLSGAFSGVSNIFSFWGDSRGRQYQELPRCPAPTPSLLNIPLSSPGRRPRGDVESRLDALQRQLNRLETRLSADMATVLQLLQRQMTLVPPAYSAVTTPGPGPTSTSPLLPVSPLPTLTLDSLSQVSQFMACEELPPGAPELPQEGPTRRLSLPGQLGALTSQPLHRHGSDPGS
In the case of `CCCn1c(CN2CCN(C(=O)c3ccco3)CC2)nc2c1c(=O)n(C)c(=O)n2C`, the “hERG current change (%, negative = inhibition) at 10uM” value came out at -10.3%.
The figure for `O=C(Cn1c(CO)nc2ccccc21)Nc1ccccc1Cl` is 25.1%; for `COc1ccc(OC)c(C(C)NC(=S)NC2CCCCC2)c1` (stereo not drawn) it is -6.58%; for `O=C(c1ccc(-c2ccccc2)cc1)N1CCN(c2ccccn2)CC1` it is -36.4%.
On to `COc1cccc(-c2nn(-c3ccc(C)cc3)cc2C(=O)N2CCc3cc(OC)c(OC)cc3C2)c1`, for which the “hERG current change (%, negative = inhibition) at 10uM” value was -31.7%.
To `CN(Cc1ccccc1)C(=S)Nc1ccc(OC(F)F)cc1` belongs -21.2%.
The figure for `Fc1cccc(Cc2noc(CN3CCC(c4ccncc4)CC3)n2)c1` is -21.4%.
To `CC(CC(=O)NC1CCCCC1)S(=O)(=O)c1ccc2c(c1)NC(=O)CO2` (stereo not drawn) belongs 5.72%.
With `N#Cc1ccccc1NC(=O)CSc1nnc(-c2ccccc2)n1-c1ccccc1`, the “hERG current change (%, negative = inhibition) at 10uM” value is on record as 2.09%.
Consider `CCn1cc(CN2CCCC(C(=O)c3ccc(-c4ccccc4)c(F)c3)C2)cn1` (stereo not drawn), for which the “hERG current change (%, negative = inhibition) at 10uM” value is listed as -57.6%.
As for `COc1ccccc1NC(=O)Nc1nn(C)c2cccc(N(C)C)c12`, the “hERG current change (%, negative = inhibition) at 10uM” value was 11%.
The figure for `Cc1cc(C(=O)NCCCN2CCN(c3cc(Cl)ccc3C)CC2)n(-c2ccccc2)n1` is -89.2%; for `COc1ccc(CC2(CO)CCN(C(=O)NCc3ccccc3)CC2)cc1` it is -2.8%; for `COc1ccc(OC)c(CN2CCN(C(=O)CNC(=O)c3ccc(C(C)(C)C)cc3)CC2)c1` it is -53.9%.
Take `O=C(Nc1cc(S(=O)(=O)N2CCOCC2)ccc1N1CCCCC1)c1cc(-c2ccccn2)nc2ccccc12`: the “hERG current change (%, negative = inhibition) at 10uM” value is reported as 0.703%.
With `CCOc1ccc(NC(=O)CSc2cn[nH]n2)cc1`, the “hERG current change (%, negative = inhibition) at 10uM” value came out at 3.89%.
With `COc1cccc(NC(=O)CN(C)C(=O)c2ccc3c(c2)CC(c2ccccc2)OC3=O)c1` (stereo not drawn), the “hERG current change (%, negative = inhibition) at 10uM” value is recorded as -66.9%.
The figure for `O=C(CC(CC(=O)c1ccccc1)c1ccccc1)c1ccccc1` is 0.181%; for `CCN(CCCCCCN)c1ccc2c(=O)[nH][nH]c(=O)c2c1` it is 6.75%; for `OCCNCCCCOc1ccc(F)cc1` it is 4.18%.
To `Cc1cccc(-n2c(SCc3cc(=O)n4ccsc4n3)nc3ccccc3c2=O)c1` belongs -5.76%; to `CCCC(=O)c1ccc(N2CCN(C(=O)c3ccccc3)CC2)c(F)c1`, -66.7%; to `O=C(CSC1=NNC(c2ccccn2)S1)Nc1cccc(Cl)c1` (stereo not drawn), 12.6%.
In the case of `CCOCCCNC(=O)CN1C(=O)/C(=C/c2ccccc2C)Sc2ccccc21`, the “hERG current change (%, negative = inhibition) at 10uM” value came out at -8.45%.
To `c1coc(Cn2c(SCc3nc4ccccc4[nH]3)nnc2-c2cnccn2)c1` belongs -56.3%; to `COc1ccccc1NC(=O)CCS(=O)(=O)c1cc2c(cc1Cl)NC(=O)CO2`, 1.94%.
To `Cl.Fc1ccc(C(OCCN2CCN(CCCc3ccccc3)CC2)c2ccc(F)cc2)cc1` belongs -77.4%.
Take `CCOC(=O)N1CCN(S(=O)(=O)c2ccc(C(=O)N(CCN(CC)CC)c3nc4c(C)cccc4s3)cc2)CC1.Cl`: the “hERG current change (%, negative = inhibition) at 10uM” value is listed as -24.3%.
The figure for `COc1ccc(C(=O)N/N=C\c2coc3ccccc3c2=O)cc1` is 6.36%; for `O=C(CNC(=O)C(c1ccccc1)c1ccccc1)N/N=C/c1ccc(O)cc1O` it is -4.68%; for `CCOC(=O)C(C)Sc1nc2ccccc2c(=O)n1CC1CCCCC1` (stereo not drawn) it is -10.1%.
For `O=C(CCN1C(=O)C2C3C=CC(C3)C2C1=O)N1CCN(c2ccc(F)cc2)CC1` (stereo not drawn), the “hERG current change (%, negative = inhibition) at 10uM” value came out at -25.8%.
To `COc1ccc(CCNC(=S)NC(=O)c2cccc(Cl)c2)cc1OC` belongs 1.73%; to `O=C(Nc1cc(Cl)ccc1C(=O)O)c1ccc(CN2C(=O)c3ccccc3C2=O)cc1`, 20.7%; to `Cc1ccc(C)c(S(=O)(=O)N2CCCCC2CCNC(=O)C(=O)NCc2ccco2)c1` (stereo not drawn), -21.8%.
As for `C#CCNC(=O)C1=C[C@@H](c2ccc(Br)cc2)C[C@@H](OCc2ccc(CO)cc2)O1`, the “hERG current change (%, negative = inhibition) at 10uM” value is reported as 16.6%.
The figure for `Cc1ncc([N+](=O)[O-])n1CC(=O)Nc1ccc(F)cc1F` is 13.3%.
To `Cc1ccccc1C(=O)NC(=S)Nc1ccc(S(=O)(=O)N2CCOCC2)cc1` belongs -40%; to `CCCn1c(=O)c(C(=O)Nc2ncccc2O)c(O)c2ccccc21`, 11.1%.
To `CN1CCN(C(=O)/C(=C/c2ccccc2)c2ccccc2)CC1` belongs -54.8%.
On to `Cc1ccccc1Cn1c(C(C)O)nc2ccccc21` (stereo not drawn), for which the “hERG current change (%, negative = inhibition) at 10uM” value came to 4.7%.
As to `Cl.Oc1ccc(C2=CCNCC2)cc1O`, the “hERG current change (%, negative = inhibition) at 10uM” value is listed as 10.1%.
As for `Cn1cnnc1SCC(=O)Nc1ccccc1Sc1ccccc1`, the “hERG current change (%, negative = inhibition) at 10uM” value is listed as -16.7%.
To `CC(=O)NC(=O)COC(=O)/C=C/c1c(C)nn(Cc2c(Cl)cccc2Cl)c1Cl` belongs -2.82%.
To `CC1CC(=O)N(CC(=O)Nc2cccc(F)c2)c2ccccc2S1(=O)=O` (stereo not drawn) belongs -4.3%; to `Cc1cccc(CCNC(=O)C2CCC(=O)N(Cc3ccc(Cl)cc3)C2)n1` (stereo not drawn), 5.05%; to `CC(C)c1ccc(NC(=O)CNCC(c2ccccc2)N(C)C)cc1` (stereo not drawn), -27.6%.
Take `COc1ccc(C2(CNS(=O)(=O)c3ccc(C)cc3)CCOCC2)cc1`: the “hERG current change (%, negative = inhibition) at 10uM” value is listed as 15.4%.
As to `COc1ccc(COCC(O)CN2CCc3ccccc3C2)cc1OC.Cl` (stereo not drawn), the “hERG current change (%, negative = inhibition) at 10uM” value was determined as 1.52%.
The figure for `CCc1nn(CCCC(=O)NCc2ccc(OC(C)C)cc2)c(=O)c2cc3occc3n12` is -54.4%; for `Cn1c(=O)c(C(=O)CN2CCN(Cc3ccc4c(c3)OCO4)CC2)c(N)n(Cc2ccccc2)c1=O` it is -66.8%; for `CCOC(=O)C1CCN(CC(O)COCc2cccs2)CC1` (stereo not drawn) it is -38%.
Consider `Cc1ccc(NC2=C(Cl)C(=O)OC2OC(=O)c2ccco2)cc1` (stereo not drawn), for which the “hERG current change (%, negative = inhibition) at 10uM” value is given as -42.2%.
As to `CCOc1ccc(/C=N/N(C)c2ccccc2)cc1OC`, the “hERG current change (%, negative = inhibition) at 10uM” value is given as 15.8%.
